Common to all, as to experiment: NCI-60 one-dose screen, 48 h (100 = growth as untreated, 0 = no growth, -100 = all killed)
One experiment concerns SK-MEL-2 melanoma. As to conditions: 10 µM unless noted.
In a further experiment the test system is SN12C renal. The following applies: 10 µM unless noted.
A further experiment has as its system UO-31 renal. The following applies: 10 µM unless noted.
Another experiment relates to TK-10 renal. The following applies: 10 µM unless noted.
In the next experiment the test system is ACHN renal. The following applies: 10 µM unless noted.
A further experiment relates to CAKI-1 renal. The following applies: 10 µM unless noted.
The next experiment concerns A498 renal. As to conditions: 10 µM unless noted.
Another experiment relates to CCRF-CEM leukemia. As to conditions: 10 µM.
The subject of a further experiment is EKVX NSCLC. As to conditions: 10 µM.
The next experiment has as its system MOLT-4 leukemia. As to conditions: 10 µM unless noted.

Values joined by “and” are separate entries in the source; they are usually repeats but may differ in a detail not shown here. Equal values may be shown once. About 83,000 compounds went through this panel and 20% of them were active in at least one assay; those are over-represented in the sample as a whole.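 96-well plates, one dose, 48 hours. Percent growth reported; active if below 10.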 Values without a mark were called inactive. Active and inactive are the calls of the source.

For `CN(C)c1ccc(/C=C\C(=O)c2ccccc2)cc1`, the growth was 93.3% and 91.9% and 72.1% in the experiment with SK-MEL-2 melanoma; 95.6% and 98.8% and 95% in the experiment on SN12C renal; 74.5% and 69.4% and 63.9% with UO-31 renal; 76.6% and 79% and 70.5% in the experiment with TK-10 renal; 99.4% and 101% in the experiment with ACHN renal; 86.9% and 93.8% with CAKI-1 renal. Moreover, the growth is 91.8% and 71.8% and 102% with A498 renal; 70.4% and 65% and 74% with CCRF-CEM leukemia.
Regarding `Nc1cc(N)c(N)cc1N`, the growth is -62.5% (active) in the experiment with SK-MEL-2 melanoma; -69.7% (active) with SN12C renal; -0.0578% (active) in the experiment with UO-31 renal; 101% with TK-10 renal; 8.63% (active) in the experiment on ACHN renal; 82.5% in the experiment with CAKI-1 renal. For the same compound, the growth in the experiment on A498 renal is 99.8%; in the experiment on CCRF-CEM leukemia, 89.6%.
On to `O=C1OC(c2ccccc2)=N/C1=C\c1ccccc1`, for which the growth in the experiment with SK-MEL-2 melanoma is 116%; in the experiment with SN12C renal it was 102%; with UO-31 renal, 95.2%; in the experiment on TK-10 renal, 117%; in the experiment with ACHN renal it was 104%; with CAKI-1 renal, 110%. The growth in the experiment with CCRF-CEM leukemia was 100%.
Regarding `O=C1CSC2=NCCN12`, the growth in the experiment with SK-MEL-2 melanoma is 89%; with SN12C renal, 106% and 93.2%; in the experiment with UO-31 renal, 84.6% and 90.1%; in the experiment on TK-10 renal, 101% and 106%; in the experiment on ACHN renal, 98.1% and 103%; in the experiment on CAKI-1 renal it was 95.6%. For the same compound, the growth was 92.8% and 99.7% with A498 renal; 102% and 88.1% in the experiment on CCRF-CEM leukemia.
Turning to `O=C(/C=C/c1ccccc1)c1ccccc1`, the growth with SK-MEL-2 melanoma is 101%; with SN12C renal, 100%; in the experiment with TK-10 renal, 114%; with ACHN renal it was 107%; in the experiment on CAKI-1 renal, 99.2%; in the experiment on A498 renal it was 94.2%.
Take `CC(C)(O)C(=O)O`: the growth with SK-MEL-2 melanoma was 112%; in the experiment with EKVX NSCLC, 94%; with SN12C renal it was 102%; with UO-31 renal it was 95.2%; with TK-10 renal it was 98.9%; with ACHN renal it was 104%. For the same compound, the growth in the experiment with CAKI-1 renal is 101%; in the experiment with A498 renal, 103%; in the experiment on MOLT-4 leukemia, 108%.
As to `O=C1OC(C(O)C(O)CO)C(O)=C1O` (stereo not given), the growth with SK-MEL-2 melanoma was 92.9% and 101%; in the experiment on EKVX NSCLC, 110% and 99.5%; with SN12C renal, 107% and 101%; in the experiment on UO-31 renal it was 104% and 94.2%; in the experiment with TK-10 renal, 124% and 100%; with ACHN renal it was 105% and 103%. Further, the growth in the experiment on CAKI-1 renal was 104% and 102%; in the experiment on A498 renal it was 129% and 116%; in the experiment on CCRF-CEM leukemia, 102% and 101%.
Turning to `O=C1C=C(Nc2ccccc2)c2ccccc2C1=O`, the growth with SK-MEL-2 melanoma is 101%; in the experiment with SN12C renal, 20.9% and 93.6%; in the experiment on UO-31 renal, 65.1% and 79.9%; in the experiment with TK-10 renal, 149% and 136%; in the experiment with ACHN renal, 30.1% and 92.8%; in the experiment with CAKI-1 renal, 55.9% and 98.1%. Besides, the growth in the experiment with A498 renal was 87% and 113%; in the experiment on CCRF-CEM leukemia, 65.8% and 94.4%.
With `CC1(C)COC(=S)N1`, the growth was 107% in the experiment on SK-MEL-2 melanoma; 94.1% in the experiment with EKVX NSCLC; 93.5% with SN12C renal; 90.7% in the experiment on UO-31 renal; 101% in the experiment with TK-10 renal; 97.5% in the experiment with ACHN renal. Besides, the growth in the experiment on CAKI-1 renal is 95.7%; in the experiment with A498 renal it was 121%; in the experiment with CCRF-CEM leukemia, 108%; in the experiment on MOLT-4 leukemia it was 108%.
As for `Oc1ccc(Cc2ccccc2Cl)c(O)c1`, the growth was 97.8% with SK-MEL-2 melanoma; 96.3% in the experiment with EKVX NSCLC; 91.2% in the experiment with SN12C renal; 103% with TK-10 renal; 92% with ACHN renal; 91% with CAKI-1 renal. For the same compound, the results for the growth in the experiment on A498 renal, in the experiment on CCRF-CEM leukemia and in the experiment with MOLT-4 leukemia were 75.3%, 94.1% and 88.7%, respectively.
For the compound `CC(=O)OC(C)C(=O)NCC(C)O` (stereo not given), the growth in the experiment with SK-MEL-2 melanoma was 110%; with SN12C renal, 106%; with UO-31 renal it was 82.4%; in the experiment with TK-10 renal, 113%; in the experiment on ACHN renal, 102%; in the experiment on CAKI-1 renal it was 108%. Moreover, the growth was 98.2% with A498 renal, 98.9% with CCRF-CEM leukemia and 98.1% in the experiment on MOLT-4 leukemia.
On to `CC(=O)Nc1ccc(S(N)(=O)=O)cc1`, for which the growth in the experiment on SK-MEL-2 melanoma was 109% and 110%; in the experiment on EKVX NSCLC it was 102%; in the experiment with SN12C renal, 97.5% and 102%; with UO-31 renal it was 95.8% and 84.3%; with TK-10 renal it was 101%; in the experiment on ACHN renal, 103% and 93.3%. In addition, the growth is 108% and 93.2% with CAKI-1 renal; 85.8% and 101% in the experiment on A498 renal; 93.2% and 100% with CCRF-CEM leukemia; 103% and 98.8% in the experiment on MOLT-4 leukemia.
`Cc1cc(-c2ccc(N=Nc3ccc4c(S(=O)(=O)O)cc(S(=O)(=O)O)c(N)c4c3O)c(C)c2)ccc1N=Nc1ccc2c(S(=O)(=O)O)cc(S(=O)(=O)O)c(N)c2c1O`: the growth in the experiment with SK-MEL-2 melanoma is 112%; with EKVX NSCLC it was 86.6%; with SN12C renal it was 99.1%; in the experiment on UO-31 renal, 74.1%; with TK-10 renal it was 112%; with ACHN renal, 91.6%. For the same compound, the growth in the experiment with CAKI-1 renal was 86.9%; in the experiment with A498 renal it was 103%; with CCRF-CEM leukemia it was 85.7%.

These data come from PubChem BioAssay (NCI).
